According to ChEMBL document CHEMBL3988442, “University of Dundee, Small-Polar-MMV Screening Library” (2021):
About 1,200 (3.2%) of roughly 38,000 compounds showed an effect of 50% or more. The median lay at about -58%. The entries come from a sample that favours strong results as a whole.

These compounds were tested on Plasmodium falciparum (assay: Calibr Malaria Delayed Death Assay SOP). Conditions: concentration 4.99e-06 (unit not given; other assays of the set use mol/L).
Assay type: functional, organism-based
Set-up: scale not given: in the data most compounds retested in dose-response had high values

SMILES | Percent Effect [%]
CCc1c(C)sc2c1c(N)nc(=O)n2CCN(C)C | 14.15
CN(Cc1cccnc1)C1CC2(CCN(C(=O)c3ccnnc3)CC2)C1 | -29.79
CC(=O)NC1CCN(c2c(C#N)cnc3c(C)cc(F)cc23)CC1 | 7.696
CCN1CC2(CCC1=O)CCN(Cc1cccc(C#N)c1)CC2 | -206
COc1ncccc1CN1C[C@@H]2COC[C@]2(COc2ccccn2)C1.O=C(O)C(F)(F)F.O=C(O)C(F)(F)F.O=C(O)C(F)(F)F | -20.51
FC1(F)CCN(Cc2cccnc2)CC12CCN(c1ccccc1)C2.O=C(O)C(F)(F)F.O=C(O)C(F)(F)F.O=C(O)C(F)(F)F (centres undefined) | 84.58
CC1CCCCN1CCNC(=O)c1ccn(-c2cccc(F)c2)n1 (centres undefined) | 62.87
CS(=O)(=O)CCCNC(=O)NC1CC(c2cccc(Cl)c2)C1 (centres undefined) | -17.33
COC[C@@]12CCO[C@@H]1CCN(C(=O)CCc1ccccc1Cl)C2 | -39.1
CCn1nc2c(cc1=O)CN(Cc1nc(CCOC)no1)CC2 | -158.3
CN1C(=O)C(c2cccnc2)CC12CCN(Cc1nccs1)CC2 (centres undefined) | -72.15
Cc1nc(C)n(CC2CCCN2Cc2ncc(C(C)(C)C)o2)n1 (centres undefined) | 60.71
COC1CCN(C(=O)Cn2ncc(N3CCCCC3)cc2=O)C1 (centres undefined) | -24.14
O=C1COC2(CCN(C(=O)[C@H]3CCCO3)CC2)CN1Cc1ccccn1 | -79.26
CCC(C)N(Cc1ccc(C)cc1)Cc1c[nH]c(C)n1 (centres undefined) | 77.78
Cc1nnn2c1COC(CNC(=O)c1cccn1C)C2 (centres undefined) | -28
c1cc(CNCC2CNc3ccnn3C2)cc(N2CCOCC2)n1 (centres undefined) | -156.8
COc1cc2c(cc1CNC(=O)Cc1ccc(C)nc1)OC(C)C2 (centres undefined) | -97.01
Cn1cccc1C(=O)NC(C)(C(N)=O)c1cccc(Cl)c1 (centres undefined) | -31.46
Cc1nc(N(C)C)nc(C)c1NS(=O)(=O)c1ccccc1Cl | -104.4
C1CCC(c2nc3c(c(N4CC(N5CCOCC5)C4)n2)CCNCC3)C1 | -121.5
COc1cc(N2C[C@H]3CCC[C@@H](CN(C)C4CC4)[C@H]3C2)ncn1.O=C(O)C(F)(F)F | -80.87

SMILES | Percent Effect [%]
c1ccc(-c2nc3c(c(NCCCn4cncn4)n2)CCNCC3)nc1 | -4.332
CC(C)NC(=O)CC1COC2(CCN(Cc3cccs3)CC2)C1.O=C(O)C(F)(F)F (centres undefined) | -6.903
CN1CCC2(CC1)OC(C(=O)NCc1cccnc1)Cn1ccnc12 (centres undefined) | -146
CC(=O)c1ccc(Nc2nc(N)nc3c2nc(C)n3C)cc1 | -204.1
Cc1ccc(S(=O)(=O)N2CCC(O)(CN(C)C)C2)cc1 (centres undefined) | 49.75
CCC(C)N(Cc1c[nH]c(C)n1)Cc1ccccc1Cl (centres undefined) | 47.84
CCc1[nH]c2c(CNc3cncc(C(=O)N(C)C)n3)cc(F)cc2c1C | -100.3
CN(Cc1ccco1)C[C@H]1OC[C@@H]2CCN(Cc3ccsc3)C[C@@H]21.O=C(O)C(F)(F)F.O=C(O)C(F)(F)F | 65.82
Cc1nc2c(c(N3CCC(CN4CCCC4=O)CC3)n1)CCNCC2 | -95.59
CNS(=O)(=O)c1cccc(C(C)NCc2cccc(C)c2C)c1 (centres undefined) | 68.88
CS(=O)(=O)N1CCCC12CCN(Cc1ccoc1)CC2 | -46.44
CN(C(=O)CCc1ccncc1)C1CCCN(CCc2ccccc2)C1 (centres undefined) | -32.08
CCN(CC)CCNS(=O)(=O)c1cccc(CSC)c1 | 83.08
COc1ccc(-c2ccc(C3CNCCO3)nc2)cc1.Cl (centres undefined) | 63.33
O=c1[nH]c(NC2CCCC2)nc2nccc(-c3cccs3)c12 | 55.34
CSc1ccc(C(=O)N2CC(=O)N(CC3CC3)CC(O)C2)cc1 (centres undefined) | -80.98
O=C(O)C1CCN(C(=O)Cn2ccc3c(Cl)cccc32)CC1 | -74.89
COc1cccc(C(=O)N2CCN(CC(O)c3ccccc3)CC2)c1 (centres undefined) | -38.78
CN(C)CC1(O)CCN(C(=O)c2cnc(-c3ccccn3)nc2)C1 (centres undefined) | -83.84
CCc1nc(CN(C)C(=O)c2ccc(OCCCOC)nc2)cs1 | -70.62
COc1c(C)cnc(CNC(=O)c2cnc3onc(C)c3c2)c1C | -29.67
CC(C)n1ncc2c1NC(=O)CC21C(=O)Nc2cc(Cl)cc(Cl)c21 (centres undefined) | -81.88

SMILES | Percent Effect [%]
COCc1nc(N2CC[C@H](N(C)C)C2)c2cnn(C)c2n1 | -79.09
Cc1noc(C)c1C(C)NC(=O)N1CCN(c2cccs2)CC1 (centres undefined) | -38.18
COc1ccc(-c2cc(N)ccn2)c(OC)c1OC | -13
COCC(=O)N1CCC2(CC1)CN(c1ccccn1)CCO2.O=C(O)C(F)(F)F | -99.25
c1cc(N2CCC3(COCc4cnc(NCC5CC5)nc43)C2)ncn1 (centres undefined) | -14.49
CO[C@H]1CO[C@@]2(CCCN(C(=O)C3CC=CC3)C2)C1 | -81.44
Cc1cnn(C2CN(CC(O)c3ccccc3)C2)c1 (centres undefined) | 40.53
Cc1cc2nc(CN(C)c3ccc(Cl)cc3)cc(=O)n2o1 | -90.64
Cc1nc(Oc2ccccc2F)sc1C(=O)O | -115.2
O=C(O)C(F)(F)F.O=C(O)C(F)(F)F.c1csc(CN2CCCC3(COCCN(c4cnccn4)C3)C2)c1 (centres undefined) | 45.61
Cn1nc2c(c1NC(=O)c1ccc(C3CCCN3C3CCC3)s1)CCC2 (centres undefined) | 4.44
COCCn1ccnc1CN1CCc2[nH]cnc2C1c1cccc(O)c1 (centres undefined) | -80.26
CS(=O)(=O)N1C[C@@H]2COC[C@]2(COCC(=O)N2CCCC2)C1 | -14.15
CN(CCCOc1ccccc1Cl)C(=O)CN1CCCCCC1=O | -111.3
O=C(NCc1cccs1)[C@H]1CC[C@@H]2[C@@H](CCN2Cc2ccoc2)O1.O=C(O)C(F)(F)F | 4.133
O=C(CCO)N1CC[C@@H]2CN(C(=O)c3ccco3)CCO[C@@H]2C1 | -32.06
O=C(C1CCC1)N1CCC(=O)N(C2CC2)Cc2cc(F)ccc21 | -6.345
CCN1CCN(c2ccc(F)cc2C(C)NCc2nc(C)no2)CC1 (centres undefined) | 4.183
Cc1nc(N)ccc1CC1COc2ccccc2C1 (centres undefined) | 39.32
O=C(c1cnn(-c2ccccc2Cl)c1)N1CCN(CCO)CC1 | -76.86
Cc1cc(N2CCCN(CCc3ccccc3)CC2)ccn1 | 86.4
CCc1nnc(CN2CCCCC2Cn2cncn2)o1 (centres undefined) | -69.23

SMILES | Percent Effect [%]
Cc1nc(CN2CCC(N(C)Cc3noc(C4CC4)n3)C2)oc1C (centres undefined) | -157.8
O=C(NCC1CC1)c1cc2c(s1)CCN2c1ncccn1 | -131.9
CN1CCC2(CC1)CCN(C(=O)c1onc3ccccc13)C2 | -111.7
COc1cccc(-c2n[nH]cc2CNC2CCC(O)CC2)c1.Cl (centres undefined) | -76.02
O=C(C1CC2(CCNCC2)CN1)N1CCN(c2ccccc2)CC1 (centres undefined) | -125.3
COc1ccc(Cl)cc1CN(C)C(=O)CN1C(=O)OC[C@@H]1C(C)C | -43.68
COc1cccc(C(c2c(C)n[nH]c2O)c2c(C)n[nH]c2O)c1OC | -4.815
COc1cc(Cl)ccc1C(=O)N1CCCC(c2cc(C)[nH]n2)C1 (centres undefined) | -107.6
c1ccc(COC2CCN(Cc3cc4n(n3)CCCNC4)CC2)nc1 | -20.17
CN(C)c1ncccc1CNCc1cccc(O)c1 | -22.48
O=C(Cc1cccs1)N1CCn2cc(Cn3cccn3)nc2C1.O=C(O)C(F)(F)F | -86.13
COc1ccc(OCC2CCCN(c3nc(CO)cs3)C2)cc1 (centres undefined) | -52
COc1ccc(Br)cc1CC(=O)N1CCCC1 | -142.1
Cc1ccccc1CN(Cc1ccc(S(C)(=O)=O)cc1)CC(C)C | -26.42
O=C([C@@H]1CCO[C@@H]2CCN(CC3CC3)C[C@H]21)N1CCCCO1 | -73.92
CCc1cc(CNC(=O)N(C2CC2)C(C)c2ccco2)on1 (centres undefined) | -36.38
CC1CS(=O)(=O)CCN1Cc1ccccc1N(C)C (centres undefined) | -5.29
CC1=N[C@@]2(CC[C@@H]3CN(Cc4ccccc4F)C[C@@H]32)C(=O)N1CC1CC1.O=C(O)C(F)(F)F | 66.32
Cc1cc(C)n(C2CN(CC(=O)N(C)Cc3cnn(C)c3)C2)n1 | -103.6
CC(Cc1ccccc1F)C(=O)Nc1cccc(OCC(N)=O)c1 (centres undefined) | -53.66
CCCN(CCC)c1nc(N)nc(-c2cc(Cl)ccc2OC)n1 | -49.81
CC(O)CN1CCc2onc(-c3ccccc3F)c2C1 (centres undefined) | -120.6

SMILES | Percent Effect [%]
Cc1ccc(N2CCC3(CCC(=O)N3Cc3ccncc3)CC2)nn1.O=C(O)C(F)(F)F | -132.1
CCn1cc(NS(=O)(=O)c2ccc(Br)s2)c(C(=O)NCC(C)C)n1 | -19.45
Cc1nc(CN2CCCC(N(C)Cc3cnn(C)c3)C2)no1 (centres undefined) | -49.27
Cn1ncnc1CNc1ccccc1C(=O)NC(C)(C)C | -77.77
Cn1c(-c2cc3n(n2)CCCN(CC(=O)O)C3)nc2ccccc21 | -285
O=C1CC(N2CCN(c3ccc(F)cc3)CC2)C(=O)N1Cc1cccs1 (centres undefined) | -39.99
CC(NC(=O)c1ccc(Cl)cc1)c1nnc(SCC(=O)O)n1C (centres undefined) | -106.5
c1cnnc(N2CCCC2CNc2ncnc3c2CCC3)c1 (centres undefined) | -141.7
CN(C)c1ccc(C(CNS(=O)(=O)c2cccs2)N2CCCC2)cc1 (centres undefined) | 52.34
Cc1cc(C)c2nc(CN3CCCC(c4cc[nH]n4)C3)cc(O)c2c1 (centres undefined) | 52.56
Clc1ccccc1C1(c2ccnc(C3CCCC3)n2)CCNCC1 | 82.68
O=C(NC1CCN(CC2CCCC2)C1)N1CCC(OCC2CC2)CC1 (centres undefined) | 63.12
O=C(NC[C@H]1OC[C@@H]2CCN(Cc3ccco3)C[C@@H]21)c1ccsc1.O=C(O)C(F)(F)F | -100.7
O=C(NC1CC2(CCN(CCO)CC2)c2ccccc21)c1ccncc1.O=C(O)C(F)(F)F.O=C(O)C(F)(F)F (centres undefined) | -81.16
CC(C)c1cc(NC(=O)CN2CCC(N3CCCCC3)CC2)on1 | -41.68
COCC1CCN(S(=O)(=O)NCC2COc3ccccc3C2)CC1 (centres undefined) | -101
CNC(=O)c1ccc2c(c1)C1(CCN(CC3CC3)CC1)C(=O)N2.O=C(O)C(F)(F)F | -45
O[C@H]1[C@H](NCCSc2ccccn2)c2ccccc2C12CCNCC2 | 23.57
CN(C)CCOCc1cncc2c1CCN(C(=O)C1CCOCC1)C2.O=C(O)C(F)(F)F.O=C(O)C(F)(F)F | -70.85
O=C1N(Cc2ccc(F)c(F)c2)CCCC1(O)CNCC1CCCCC1 (centres undefined) | 73.06
O=C(c1cc2c(s1)CCCCC2)N1CCC(c2ncc[nH]2)CC1 | -34.19
